The results in this text go back to PubChem BioAssay (NCATS).

Records with an inconclusive call do not appear. Active and inactive are the calls of the source. The call rests on the fitted dose curve; in most records, active means well fitted cell-killing curve with a large enough effect; inconclusive means small, poorly fitted or top-dose-only effect, or effect the other way; inactive means no such curve, though single readings can be large or run the other way.
Potency means the concentration at half of the fitted maximal effect.

One assay in a line: Quantitative High-Throughput drug screen in 47 multiple myeloma cell lines against the NCATS MIPE library collection: OPM1_PLB cell viability assay (AID 1918989). Further: nearly all actives have a fitted effect of over 40% in size. The conditions noted are these: CellTiter-Glo, 48 h; series mostly up to 45.8 µM; viability (% of control): at the top concentration. Summed up:
(§1)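 Myeloma cells (500/well) treated with MIPE 4.0 compounds for 48 h at 37 °C, 5% CO2. Viability read as ATP via CellTiter-Glo luminescence after 5 min at RT; DMSO-only wells = 100%, media-only = 0% viability.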
For orientation: Cellular ATP, detected with luciferase, serves as a proxy for viable cell number.
`CN[C@@H](C)C(=O)N[C@H]1CN(C(=O)CC(C)C)CC[C@H]2CC[C@@H](C(=O)NC(c3ccccc3)c3ccccc3)N2C1=O`: the Potency was 14.8 µM (active).

As to `Cc1ccc(F)c(NC(=O)Nc2ccc(-c3cccc4[nH]nc(N)c34)cc2)c1`, the Potency is 10.5 µM (active).

Take `COc1cc2c(cc1OC)CN(CCc1ccc(NC(=O)c3cc(OC)c(OC)cc3NC(=O)c3cnc4ccccc4c3)cc1)CC2`: the Potency is 14.8 µM (active).

Turning to `CC(C)C(=O)Nc1ncc(-c2cc(C(F)F)nn2-c2c(Cl)cccc2Cl)s1`, the Potency was 20.9 µM (active).

As for `N#CC1(c2ccc(NC(=O)c3cccnc3NCc3ccncc3)cc2)CCCC1`, the Potency was 16.6 µM (active).

As for `CCOC1OC(=O)C[C@H]1NC(=O)[C@@H]1CCCN1C(=O)[C@@H](NC(=O)c1ccc(N)c(Cl)c1)C(C)(C)C` (stereo not given in full), the “viability (% of control)” value is 127% (inactive).

For the molecule `NS(=O)(=O)c1ccc(NC2=CC(=O)c3ccccc3C2=O)cc1`, the Potency is 6.62 µM (active).

`Cc1c(O)cccc1C(=O)N[C@@H](CSc1ccccc1)[C@H](O)CN1C[C@H]2CCCC[C@@H]2C[C@@H]1C(=O)NC(C)(C)C`: the Potency was 18.7 µM (active).

In the case of `Cc1cnc(C(=O)O)c[n+]1[O-]`, the “viability (% of control)” value is 131% (inactive).

Consider `O=C(O)[C@H]1O[C@H](Oc2cc3oc(-c4ccccc4)cc(=O)c3c(O)c2O)[C@H](O)[C@@H](O)[C@H]1O`, for which the Potency was 18.7 µM (active).

As to `CC(C)(Cc1ccc2ccccc2c1)NC[C@@H](O)COc1cccc(Cl)c1C#N`, the Potency is 6.62 µM (active).

As for `Cc1c(NC(=O)c2ccc(C(C)(C)C)cc2)cccc1-c1cn(C)c(=O)c(Nc2ccc(C(=O)N3CCOCC3)cc2)n1`, the Potency was 18.7 µM (active).

On to `O=C(NC1CCOCC1)c1ccc(-c2cc(-c3cn[nH]c3-c3ccccn3)ccn2)cc1`, for which the “viability (% of control)” value was 122% (inactive).

Turning to `C=C1C(=O)OC2C=C(C)CCC=C(C)CCC12` (stereo not given), the Potency is 18.7 µM (active).

The next assay in a line: Quantitative High-Throughput drug screen in 47 multiple myeloma cell lines against the NCATS MIPE library collection: SKMM1_PLB cell viability assay (AID 1919863). Further: nearly all actives have a fitted effect of over 35% in size. The conditions noted are these: SKMM1 myeloma viability, CellTiter-Glo ATP, 48 h; viability: stronger effect = lower value. Summed up: as §1
As to `C[C@H](NC(=O)c1sccc1OCc1ccc(Cl)cc1)c1ccccc1`, the Potency is 18.7 µM (active).

Turning to `CC1(C)CCC(CN2CCN(c3ccc(C(=O)NS(=O)(=O)c4ccc(NCC5CCOCC5)c([N+](=O)[O-])c4)c(Oc4cnc5[nH]ccc5c4)c3)CC2)=C(c2ccc(Cl)cc2)C1`, the Potency was 20.9 µM (active).

Regarding `CNC(=O)c1ccccc1Sc1ccc2c(C=Cc3ccccn3)n[nH]c2c1`, the Potency was 13.2 µM (active).

`O=C1NC(=O)C(=Cc2ccc3nccnc3c2)S1`: the Potency is 6.45 µM (active).

Turning to `CCCCCNC(=O)N1CCC(CN(Cc2ccc(Cl)cc2)Cc2ccc([N+](=O)[O-])s2)C1` (stereo not given), the Potency was 18.7 µM (active).

Regarding `Cc1ccccc1C(C(=O)NC1CCCCC1)N(C(=O)Cn1ccnc1C)c1cccc(F)c1` (stereo not given), the Potency was 0.469 µM (active).

As for `O=c1cc(CN2CCOCC2)occ1OCCCCCSc1ccnc2cc(C(F)(F)F)ccc12`, the viability is 111% (inactive).

Turning to `NC1CCC(Nc2nc(Nc3ccc(C(=O)N4CCCCC4)cc3)c3ncn(-c4cccc(F)c4)c3n2)CC1` (stereo not given), the viability was 125% (inactive).

On to `CC[C@H]1OC(=O)[C@H](C)[C@@H](O[C@H]2C[C@@](C)(OC)[C@@H](O)[C@H](C)O2)[C@H](C)[C@@H](O[C@@H]2O[C@H](C)C[C@H](N(C)C)[C@@H]2O)[C@](C)(O)C[C@@H](C)CN(C)[C@H](C)[C@@H](O)[C@]1(C)O`, for which the Potency is 16.6 µM (active).

Consider `Cc1cc(OCCCc2c(C(=O)O)n(Cc3cccnc3)c3c(-c4c(COc5ccc(N6CCN([S+](C)(=O)[O-])CC6)cc5)nn(C)c4C)cccc23)cc(C)c1Cl`, for which the Potency is 23.5 µM (active).

On to `COc1cc(N2CCC(N3CCN(C)CC3)CC2)ccc1Nc1ncnc(Nc2ccccc2S(=O)(=O)C(C)C)n1`, for which the Potency is 23.5 µM (active).

Consider `COc1cc2c(cc1OC)CN(CCc1ccc(NC(=O)c3cc(OC)c(OC)cc3NC(=O)c3cnc4ccccc4c3)cc1)CC2`, for which the viability was 118% (inactive).

`CC(C)C(=O)Nc1ncc(-c2cc(C(F)F)nn2-c2c(Cl)cccc2Cl)s1`: the Potency was 16.6 µM (active).

With `CC(C)(C)COc1ccc(-n2cc(C(=O)O)cn2)cc1C#N`, the viability was 120% (inactive).

Consider `CCOC1OC(=O)C[C@H]1NC(=O)[C@@H]1CCCN1C(=O)[C@@H](NC(=O)c1ccc(N)c(Cl)c1)C(C)(C)C` (stereo not given in full), for which the viability is 129% (inactive).

Take `NS(=O)(=O)c1ccc(NC2=CC(=O)c3ccccc3C2=O)cc1`: the Potency was 4.69 µM (active).

For `Cc1c(O)cccc1C(=O)N[C@@H](CSc1ccccc1)[C@H](O)CN1C[C@H]2CCCC[C@@H]2C[C@@H]1C(=O)NC(C)(C)C`, the Potency was 20.9 µM (active).

As to `O=C(O)[C@H]1O[C@H](Oc2cc3oc(-c4ccccc4)cc(=O)c3c(O)c2O)[C@H](O)[C@@H](O)[C@H]1O`, the Potency was 20.9 µM (active).

For `CC(C)(Cc1ccc2ccccc2c1)NC[C@@H](O)COc1cccc(Cl)c1C#N`, the viability is 126% (inactive).

Regarding `C=C1C(=O)OC2C=C(C)CCC=C(C)CCC12` (stereo not given), the Potency was 29.6 µM (active).

The nature of another assay: Quantitative High-Throughput drug screen in 47 multiple myeloma cell lines against the NCATS MIPE library collection: U266_ATCC cell viability assay (AID 1919864). Further: nearly all actives have a fitted effect of over 35% in size. The conditions noted are these: U266 myeloma viability, CellTiter-Glo ATP luminescence, 48 h; series mostly up to 45.8 µM; viability (% of DMSO control): at the top concentration. The essentials:
as §1
Turning to `CS(=O)(=O)N(Cc1ccco1)CC(O)Cn1c2ccccc2c2ccccc21` (stereo not given), the Potency was 18.7 µM (active).

With `O=C(OCC#CCSc1nnc(-c2cccc3ccccc23)o1)c1cc2ccccc2s1`, the “viability (% of DMSO control)” value was 112% (inactive).

Consider `COCCOc1nc(-c2ccc(Cl)c(Cl)c2)n(-c2ccc(NC(=O)CCl)cc2)n1`, for which the Potency was 26.4 µM (active).

On to `O=C(Nc1cc(Cl)cc2c1[nH]c1cnccc12)c1cccnc1`, for which the Potency was 20.9 µM (active).

Consider `CCCCCNC(=O)N1CCC(CN(Cc2ccc(Cl)cc2)Cc2ccc([N+](=O)[O-])s2)C1` (stereo not given), for which the Potency was 16.6 µM (active).

For the molecule `Cc1ccccc1C(C(=O)NC1CCCCC1)N(C(=O)Cn1ccnc1C)c1cccc(F)c1` (stereo not given), the Potency was 5.26 µM (active).

For `NC1CCC(Nc2nc(Nc3ccc(C(=O)N4CCCCC4)cc3)c3ncn(-c4cccc(F)c4)c3n2)CC1` (stereo not given), the “viability (% of DMSO control)” value was 147% (inactive).

Regarding `CC[C@H]1OC(=O)[C@H](C)[C@@H](O[C@H]2C[C@@](C)(OC)[C@@H](O)[C@H](C)O2)[C@H](C)[C@@H](O[C@@H]2O[C@H](C)C[C@H](N(C)C)[C@@H]2O)[C@](C)(O)C[C@@H](C)CN(C)[C@H](C)[C@@H](O)[C@]1(C)O`, the Potency was 9.35 µM (active).

Consider `Cc1ccc(F)c(NC(=O)Nc2ccc(-c3cccc4[nH]nc(N)c34)cc2)c1`, for which the Potency was 16.6 µM (active).

For `COc1cc2c(cc1OC)CN(CCc1ccc(NC(=O)c3cc(OC)c(OC)cc3NC(=O)c3cnc4ccccc4c3)cc1)CC2`, the Potency was 5.26 µM (active).

For the molecule `N#CC1(c2ccc(NC(=O)c3cccnc3NCc3ccncc3)cc2)CCCC1`, the “viability (% of DMSO control)” value is 133% (inactive).

As to `Cc1c(O)cccc1C(=O)N[C@@H](CSc1ccccc1)[C@H](O)CN1C[C@H]2CCCC[C@@H]2C[C@@H]1C(=O)NC(C)(C)C`, the Potency is 18.7 µM (active).

As to `CC(=O)O[C@]1(C(C)=O)CC[C@@H]2[C@@H]3C[C@H](C)C4=CC(=O)CC[C@]4(C)[C@H]3CC[C@@]21C`, the Potency is 20.9 µM (active).

In the case of `Cc1cnc(C(=O)O)c[n+]1[O-]`, the “viability (% of DMSO control)” value is 123% (inactive).

Consider `O=C(NC1CCOCC1)c1ccc(-c2cc(-c3cn[nH]c3-c3ccccn3)ccn2)cc1`, for which the “viability (% of DMSO control)” value is 124% (inactive).

For `C=C1C(=O)OC2C=C(C)CCC=C(C)CCC12` (stereo not given), the Potency was 20.9 µM (active).

One may read the viability as a read-out of living cells in per cent, often relative to untreated cells.
